Experimental data reported in article PMC7862700, “An all-to-all approach to the identification of sequence-specific readers for epigenetic DNA modifications on cytosine”.

Assays:
Assay in all cases: DAPPL (digital affinity profiling via proximity ligation, sequencing); 10 mM Tris-HCl pH 7.5, 50 mM NaCl, 1 mM DTT, 4% glycerol, room temperature, 30 min; GST-TFs on glutathione beads, 16-mer random dsDNA library, 0.1% formaldehyde crosslink after washing; high values mean tight binding
Settings in all cases: protein: recombinant; tags: N-terminal GST; dsDNA, one strand shown
[1] = target: T1, ERF (Homo sapiens, UniProt P50548 1-548)
T1 sequence: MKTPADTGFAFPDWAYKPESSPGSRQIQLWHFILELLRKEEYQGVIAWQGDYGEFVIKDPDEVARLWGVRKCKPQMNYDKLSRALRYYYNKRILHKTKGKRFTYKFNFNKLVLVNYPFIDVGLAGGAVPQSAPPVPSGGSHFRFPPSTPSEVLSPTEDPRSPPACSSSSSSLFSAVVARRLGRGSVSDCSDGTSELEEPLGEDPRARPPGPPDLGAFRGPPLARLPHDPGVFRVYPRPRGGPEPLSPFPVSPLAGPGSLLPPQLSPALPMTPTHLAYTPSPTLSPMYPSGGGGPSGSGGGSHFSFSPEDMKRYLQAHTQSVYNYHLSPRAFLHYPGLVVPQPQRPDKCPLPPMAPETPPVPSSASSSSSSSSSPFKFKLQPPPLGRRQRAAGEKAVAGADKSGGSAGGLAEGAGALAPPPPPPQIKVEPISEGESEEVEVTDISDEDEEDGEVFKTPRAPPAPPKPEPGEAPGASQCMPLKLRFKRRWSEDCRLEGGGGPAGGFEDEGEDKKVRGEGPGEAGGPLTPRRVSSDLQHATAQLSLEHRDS
How it was run: (§1)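 After expression in yeast as GST fusions, human transcription factors were bound to glutathione beads, DNA-barcoded and mixed with a tag-only sample. The pools were incubated with 200 nmole of a 16-mer random double-stranded DNA library in Tris/NaCl/DTT/glycerol buffer (30 min, room temperature), washed and crosslinked with 0.1% formaldehyde. Proximity ligation with BsaI/T4 ligase ran for 1 h at 37 °C, before PCR amplification and sequencing on an Illumina NextSeq500. Binding signal is a hexamer's read frequency for a factor divided by its frequency for the tag-only sample.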

[2] = target: T2, ETV3L (Homo sapiens, UniProt Q6ZN32 1-361)
T2 sequence: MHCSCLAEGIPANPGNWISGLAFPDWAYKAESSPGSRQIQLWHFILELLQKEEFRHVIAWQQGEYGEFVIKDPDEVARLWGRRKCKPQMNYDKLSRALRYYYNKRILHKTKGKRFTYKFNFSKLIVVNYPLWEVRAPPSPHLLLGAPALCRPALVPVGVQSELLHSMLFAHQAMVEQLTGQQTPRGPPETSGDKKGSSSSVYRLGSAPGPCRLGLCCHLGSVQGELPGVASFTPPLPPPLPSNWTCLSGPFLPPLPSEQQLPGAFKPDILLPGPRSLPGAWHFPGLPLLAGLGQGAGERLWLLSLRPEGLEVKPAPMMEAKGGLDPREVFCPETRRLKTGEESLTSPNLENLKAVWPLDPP
How it was run: as §1

[3] = target: T3, ETS2 (Homo sapiens, UniProt P15036 1-469)
T3 sequence: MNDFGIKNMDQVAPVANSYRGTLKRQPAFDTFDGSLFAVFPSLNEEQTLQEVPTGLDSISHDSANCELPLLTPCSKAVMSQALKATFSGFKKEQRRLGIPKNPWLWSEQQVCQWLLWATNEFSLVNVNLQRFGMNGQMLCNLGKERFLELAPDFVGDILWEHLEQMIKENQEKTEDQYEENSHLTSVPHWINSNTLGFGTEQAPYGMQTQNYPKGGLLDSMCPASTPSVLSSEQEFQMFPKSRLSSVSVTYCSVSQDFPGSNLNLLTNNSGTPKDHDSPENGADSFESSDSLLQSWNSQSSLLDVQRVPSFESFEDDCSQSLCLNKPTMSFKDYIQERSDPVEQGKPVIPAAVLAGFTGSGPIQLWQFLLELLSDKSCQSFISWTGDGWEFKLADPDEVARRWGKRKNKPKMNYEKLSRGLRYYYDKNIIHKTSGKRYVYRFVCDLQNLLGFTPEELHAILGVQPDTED
How it was run: as §1

[4] = target: T4, SPDEF (Homo sapiens, UniProt O95238 1-335)
T4 sequence: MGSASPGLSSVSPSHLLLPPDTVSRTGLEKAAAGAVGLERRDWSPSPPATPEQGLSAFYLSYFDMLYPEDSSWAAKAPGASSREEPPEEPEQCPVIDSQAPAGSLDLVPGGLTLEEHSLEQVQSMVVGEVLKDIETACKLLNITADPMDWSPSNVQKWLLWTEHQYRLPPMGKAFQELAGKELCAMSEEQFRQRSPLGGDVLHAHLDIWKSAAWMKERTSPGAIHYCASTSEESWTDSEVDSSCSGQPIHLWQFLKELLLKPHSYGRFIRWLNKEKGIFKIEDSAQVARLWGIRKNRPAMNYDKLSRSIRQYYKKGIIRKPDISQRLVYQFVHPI
How it was run: as §1

[5] = target: T5, ETV7 (Homo sapiens, UniProt Q9Y603 1-341)
T5 sequence: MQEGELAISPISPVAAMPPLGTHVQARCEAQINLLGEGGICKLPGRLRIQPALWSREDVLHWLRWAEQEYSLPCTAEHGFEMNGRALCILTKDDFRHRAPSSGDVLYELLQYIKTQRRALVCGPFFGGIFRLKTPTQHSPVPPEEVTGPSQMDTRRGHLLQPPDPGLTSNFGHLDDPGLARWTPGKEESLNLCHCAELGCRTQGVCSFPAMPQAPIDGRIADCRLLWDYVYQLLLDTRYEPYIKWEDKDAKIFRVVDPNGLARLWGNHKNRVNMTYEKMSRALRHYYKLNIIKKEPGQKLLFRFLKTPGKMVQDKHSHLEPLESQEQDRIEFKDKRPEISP
How it was run: as §1

[6] = target: T6, ELF5 (Homo sapiens, UniProt Q9UKW6-2 1-255)
T6 sequence: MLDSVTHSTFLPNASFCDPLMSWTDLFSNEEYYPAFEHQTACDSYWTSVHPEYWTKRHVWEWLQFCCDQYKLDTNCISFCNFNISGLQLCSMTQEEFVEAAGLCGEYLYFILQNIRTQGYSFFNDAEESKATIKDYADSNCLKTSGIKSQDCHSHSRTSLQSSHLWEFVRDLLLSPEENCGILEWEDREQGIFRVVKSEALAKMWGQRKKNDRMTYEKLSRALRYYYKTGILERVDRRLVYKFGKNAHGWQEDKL
How it was run: as §1

[7] = target: T7, ETV3 (Homo sapiens, UniProt P41162-2 1-143)
T7 sequence: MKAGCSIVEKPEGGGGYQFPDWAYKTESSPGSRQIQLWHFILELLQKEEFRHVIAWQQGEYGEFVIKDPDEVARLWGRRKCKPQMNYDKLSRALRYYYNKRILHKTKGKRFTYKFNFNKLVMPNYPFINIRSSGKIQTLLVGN
How it was run: as §1

[8] = target: ETV6 (Homo sapiens, UniProt P41212 1-452)
How it was run: as §1

ETV6, sequence (P41212 whole entry): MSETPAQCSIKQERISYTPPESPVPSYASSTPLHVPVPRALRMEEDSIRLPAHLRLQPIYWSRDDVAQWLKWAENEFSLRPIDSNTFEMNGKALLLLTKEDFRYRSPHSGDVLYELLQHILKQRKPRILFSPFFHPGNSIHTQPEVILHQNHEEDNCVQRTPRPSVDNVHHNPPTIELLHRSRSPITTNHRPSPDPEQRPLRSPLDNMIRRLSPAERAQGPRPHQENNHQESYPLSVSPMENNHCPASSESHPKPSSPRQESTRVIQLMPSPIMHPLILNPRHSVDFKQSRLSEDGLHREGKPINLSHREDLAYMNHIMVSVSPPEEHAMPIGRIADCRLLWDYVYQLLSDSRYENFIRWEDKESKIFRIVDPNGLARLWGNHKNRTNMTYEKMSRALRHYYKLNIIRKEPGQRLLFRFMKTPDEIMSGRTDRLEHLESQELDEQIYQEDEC

AGCTAC
binding signal [1]: 1.25 fold enrichment (6-mer frequency, TF over GST control) | binding signal [2]: 1.14 fold enrichment (6-mer frequency, TF over GST control) | binding signal [3]: 1.09 fold enrichment (6-mer frequency, TF over GST control) | binding signal [4]: 1.02 fold enrichment (6-mer frequency, TF over GST control) | binding signal [5]: 1.31 fold enrichment (6-mer frequency, TF over GST control) | binding signal [6]: 1.18 fold enrichment (6-mer frequency, TF over GST control) | binding signal [7]: 1.17 fold enrichment (6-mer frequency, TF over GST control) | binding signal [8]: 1.22 fold enrichment (6-mer frequency, TF over GST control)

CATCTA
binding signal [1]: 1.19 fold enrichment (6-mer frequency, TF over GST control) | binding signal [2]: 1.16 fold enrichment (6-mer frequency, TF over GST control) | binding signal [3]: 1.13 fold enrichment (6-mer frequency, TF over GST control) | binding signal [4]: 1.07 fold enrichment (6-mer frequency, TF over GST control) | binding signal [5]: 1.21 fold enrichment (6-mer frequency, TF over GST control) | binding signal [6]: 1.17 fold enrichment (6-mer frequency, TF over GST control) | binding signal [7]: 1.05 fold enrichment (6-mer frequency, TF over GST control) | binding signal [8]: 1.15 fold enrichment (6-mer frequency, TF over GST control)

TTGATG
binding signal [1]: 1.66 fold enrichment (6-mer frequency, TF over GST control) | binding signal [2]: 1.59 fold enrichment (6-mer frequency, TF over GST control) | binding signal [3]: 1.58 fold enrichment (6-mer frequency, TF over GST control) | binding signal [4]: 1.51 fold enrichment (6-mer frequency, TF over GST control) | binding signal [5]: 1.45 fold enrichment (6-mer frequency, TF over GST control) | binding signal [6]: 1.6 fold enrichment (6-mer frequency, TF over GST control) | binding signal [7]: 1.43 fold enrichment (6-mer frequency, TF over GST control) | binding signal [8]: 1.57 fold enrichment (6-mer frequency, TF over GST control)

TCACGC
binding signal [1]: 1.26 fold enrichment (6-mer frequency, TF over GST control) | binding signal [2]: 1.2 fold enrichment (6-mer frequency, TF over GST control) | binding signal [3]: 1.11 fold enrichment (6-mer frequency, TF over GST control) | binding signal [4]: 1.12 fold enrichment (6-mer frequency, TF over GST control) | binding signal [5]: 1.16 fold enrichment (6-mer frequency, TF over GST control) | binding signal [6]: 1.15 fold enrichment (6-mer frequency, TF over GST control) | binding signal [7]: 1.07 fold enrichment (6-mer frequency, TF over GST control) | binding signal [8]: 1.15 fold enrichment (6-mer frequency, TF over GST control)

TTAGGG
binding signal [1]: 1.21 fold enrichment (6-mer frequency, TF over GST control) | binding signal [2]: 1.14 fold enrichment (6-mer frequency, TF over GST control) | binding signal [3]: 1.08 fold enrichment (6-mer frequency, TF over GST control) | binding signal [4]: 1.18 fold enrichment (6-mer frequency, TF over GST control) | binding signal [5]: 1.06 fold enrichment (6-mer frequency, TF over GST control) | binding signal [6]: 1.11 fold enrichment (6-mer frequency, TF over GST control) | binding signal [7]: 1.11 fold enrichment (6-mer frequency, TF over GST control) | binding signal [8]: 1.08 fold enrichment (6-mer frequency, TF over GST control)

TCCCCC
binding signal [1]: 1.45 fold enrichment (6-mer frequency, TF over GST control) | binding signal [2]: 1.43 fold enrichment (6-mer frequency, TF over GST control) | binding signal [3]: 1.42 fold enrichment (6-mer frequency, TF over GST control) | binding signal [4]: 1.35 fold enrichment (6-mer frequency, TF over GST control) | binding signal [5]: 1.52 fold enrichment (6-mer frequency, TF over GST control) | binding signal [6]: 1.7 fold enrichment (6-mer frequency, TF over GST control) | binding signal [7]: 1.51 fold enrichment (6-mer frequency, TF over GST control) | binding signal [8]: 1.56 fold enrichment (6-mer frequency, TF over GST control)

CCTGCT
binding signal [1]: 1.53 fold enrichment (6-mer frequency, TF over GST control) | binding signal [2]: 1.65 fold enrichment (6-mer frequency, TF over GST control) | binding signal [3]: 1.62 fold enrichment (6-mer frequency, TF over GST control) | binding signal [4]: 1.82 fold enrichment (6-mer frequency, TF over GST control) | binding signal [5]: 1.65 fold enrichment (6-mer frequency, TF over GST control) | binding signal [6]: 1.84 fold enrichment (6-mer frequency, TF over GST control) | binding signal [7]: 1.67 fold enrichment (6-mer frequency, TF over GST control) | binding signal [8]: 1.68 fold enrichment (6-mer frequency, TF over GST control)

TCCGTA
binding signal [1]: 1.43 fold enrichment (6-mer frequency, TF over GST control) | binding signal [2]: 1.53 fold enrichment (6-mer frequency, TF over GST control) | binding signal [3]: 1.57 fold enrichment (6-mer frequency, TF over GST control) | binding signal [4]: 1.79 fold enrichment (6-mer frequency, TF over GST control) | binding signal [5]: 1.37 fold enrichment (6-mer frequency, TF over GST control) | binding signal [6]: 2.03 fold enrichment (6-mer frequency, TF over GST control) | binding signal [7]: 1.71 fold enrichment (6-mer frequency, TF over GST control) | binding signal [8]: 1.54 fold enrichment (6-mer frequency, TF over GST control)
